# Test results published in PubChem BioAssay (Tox21).
# Inconclusive results are not listed. A number with no mark means an inactive call. Calls of active or inactive are those of the source. The call rests on the fitted dose curve; in most records, active means well fitted activation curve with a large enough effect in the repeat runs; inconclusive means weak or mixed curves; inactive means no such curve, though single readings can be large or run the other way.
# Biological target: Nuclear receptor subfamily 1 group I member 2 (Homo sapiens) (UniProt O75469)
# Assay: Human pregnane X receptor (PXR) small molecule agonists, qHTS assay (AID 1346982); further: nearly all actives have a fitted effect of over 35% in size
# Conditions: PXR-Luc HepG2, CYP3A4 luciferase reporter, 24 h; series mostly up to 92.4 µM; activation: at the top concentration
# Source text: National Center for Advancing Translational Sciences [NCATS]
# NIH Chemical Genomics Center [NCGC]
# U.S. Environmental Protection Agency [EPA]
# National Institutes of Environmental Health Sciences [NIEHS]
# National Toxicology Program [NTP]
# The human pregnane X receptor (hPXR) regulates the expression of several drug metabolizing enzymes and induction of these proteins is a major mechanism for developing drug resistance in cancer. One such key enzyme catalyzing the drug metabolism is cytochrome P450 3A4 (CYP3A4). Changes in CYP3A4 expression affect drug metabolism, thereby reducing the therapeutic efficacy and altering toxicological response to a drug and which finally causes adverse drug interaction. To screen Tox21 libraries for compounds that activate hPXR-mediated CYP3A4 gene expression, PXR-Luc HepG2 cells were used.
# PXR-Luc HepG2 cells were dispensed at 2,000 per well in 5uL of assay medium containing 5% charcoal-stripped FBS into white solid bottom 1536-well plates (Corning Life Sciences, Corning, NY) using a Multidrop Combi (Thermo Scientific, Waltham, MA) dispenser. The assay plates were incubated at 37 C and 5% CO2 for 5hr, and then 23nL of compounds dissolved in DMSO and positive control were transferred using a Pintool station (Wako, San Diego, CA). The assay plates were incubated at 37C and 5% CO2 for 24hr. For luciferase read, 4uL of ONE-Glo reagent (Promega Corporation, Madison, WI) was added to each well of the assay plates using Flying Reagent Dispenser (FRD, Aurora Discovery, San Diego, CA) and incubated the assay plates at room temperature for 30min. The luminescence signal was quantified using a ViewLux plate reader (Perkin Elmer, Shelton, CT).
# On the % scale 0 is the no-effect control and ±100 the full control effect; potency means the concentration at half of the fitted maximal effect.
# Nuclear receptor subfamily 1 group I member 2 (Homo sapiens), sequence (O75469 whole entry, looked up): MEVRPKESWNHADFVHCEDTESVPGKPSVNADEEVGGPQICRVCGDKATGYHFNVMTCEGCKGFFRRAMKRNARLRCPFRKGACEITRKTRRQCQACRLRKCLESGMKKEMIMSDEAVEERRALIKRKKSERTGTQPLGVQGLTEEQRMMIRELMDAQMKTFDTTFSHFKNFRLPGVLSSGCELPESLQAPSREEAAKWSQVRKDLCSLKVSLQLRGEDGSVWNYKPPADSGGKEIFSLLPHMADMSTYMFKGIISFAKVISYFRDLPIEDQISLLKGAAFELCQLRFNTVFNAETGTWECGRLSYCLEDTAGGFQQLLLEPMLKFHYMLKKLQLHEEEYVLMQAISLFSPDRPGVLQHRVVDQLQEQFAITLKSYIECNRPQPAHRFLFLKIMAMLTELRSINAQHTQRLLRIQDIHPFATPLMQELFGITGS
SMILES,activation,Potency
CCCCCCC,0.146%,–
CCOc1ccc(NS(=O)(=O)c2ccc(N)cc2)nn1,-5.99% [at 42.5 µM],–
O=c1oc2c(O)c(O)cc3c(=O)oc4c(O)c(O)cc1c4c23,-29.4% [at 19 µM],–
CC(=O)Oc1cc(C(C)C)c(OCCN(C)C)cc1C,-5.28% [at 42.5 µM],–
CC/C=C\CCOC(=O)CCCCC,13.1%,–
O=C(CC(=O)C(F)(F)F)c1ccccc1,–,55.3 µM (active)
O=S(=O)(O)C(F)(F)F,20.9%,–
CN1CCN(c2c(F)cc3c(=O)c(C(=O)O)cn4c3c2SCC4)CC1,-3.11% [at 42.5 µM],–
CCCN(CCC)C(=O)C(CCC(=O)O)NC(=O)c1ccccc1 (stereo not given),-5.72% [at 42.5 µM],–
CCN(CC)CC1CCCCN1CC(=O)N1c2ccccc2C(=O)Nc2cccnc21 (stereo not given),5.13% [at 42.5 µM],–
COc1nc(C)nc(NC(=O)NS(=O)(=O)c2ccccc2OCCCl)n1,17%,–
CCCCC1CCC(=O)O1 (stereo not given),-3.97%,–
FC(F)(F)c1ccccc1,-2.54%,–
CCOC(=O)[C@H](CCc1ccccc1)N[C@@H](C)C(=O)N1Cc2cc(OC)c(OC)cc2C[C@H]1C(=O)O,11.1% [at 42.5 µM],–
Cc1cc2c(s1)Nc1ccccc1N=C2N1CCN(C)CC1,11.5% [at 42.5 µM],–
O=[N+]([O-])c1nccn1CO[C@@H](CO)[C@H](O)CO,-7.62% [at 42.5 µM],–
CC(=O)OC1C2(C)CCC(C2)C1(C)C (stereo not given),3.95%,–
CC(C)OC(C)C,-5.18%,–
COC(=O)c1ccc(OC)cc1,5.26%,–
OCc1ccccc1O,-7.59% [at 42.5 µM],–

SMILES,activation,Potency
FC(F)(F)C(F)(F)C(F)(F)C(F)(F)C(F)(F)C(F)(F)C(F)(F)C(F)(F)Br,6.53% [at 42.5 µM],–
NCCCN1CCN(CCCN)CC1,1.88%,–
COc1ccccc1OCC(O)COC(N)=O (stereo not given),-10.5% [at 42.5 µM],–
CCN(CC)C(=O)N(CC)CC,3.12%,–
OCCN(CCO)c1ccccc1,29.9%,–
CCOc1ccccc1N,19.5%,–
C[C@]12C(=O)OC(=O)[C@H]1[C@H]1C=C[C@@H]2C1,14.2%,–
C[C@]12CCC(=O)C=C1CC[C@@H]1[C@@H]2CC[C@@]2(C)[C@H]1CC[C@]2(O)C(=O)CO,15.8% [at 42.5 µM],–
c1ccc(CN(CC2=NCCN2)c2ccccc2)cc1,13.3% [at 42.5 µM],–
Cc1cccc(C)c1NC(=O)CN1CCCCCC1,–,11.9 µM (active)
Cc1cc(S(=O)(=O)O)c(N)cc1Cl,7.96%,–
FC(F)(F)C(Cl)(Cl)Cl,8.32%,–
Nc1ccc2ccccc2c1S(=O)(=O)O,–,62.3 µM (active)
CN1[C@@H]2CC[C@H]1CC(OC(=O)c1c[nH]c3ccccc13)C2 (stereo not given in full),2.07% [at 42.5 µM],–
O=c1[nH]cnc2c1ncn2[C@@H]1O[C@H](CO)[C@@H](O)[C@H]1O,13.9% [at 42.5 µM],–
C=CC1CO1 (stereo not given),-4.7%,–
CCCOc1ccc2c(c1)CC[C@@H]1[C@@H]2CC[C@]2(C)C(OC)CC[C@@H]12 (stereo not given in full),20.8% [at 42.5 µM],–
COc1ccc(S(=O)(=O)Nc2nnc(CC(C)C)s2)cc1,-4.77% [at 42.5 µM],–
NC/C=C/C(=O)O,1.09% [at 42.5 µM],–
CN1CCN(C2=Nc3ccccc3Oc3ccc(Cl)cc32)CC1,–,23.7 µM (active)
